Data on 21 compounds can be found in PubChem BioAssay (Tox21).

Structures are written as SMILES. Several values for one entry are separate records, joined by “and”; a condition that tells them apart may be missing. Equal values may be shown once. Inconclusive results are not listed. The source holds several records for some structures; these can differ, active in one and inactive in another. Activity calls are given as the source filed them. Unless noted, calls follow the shape of the dose curve; as a rule, active = well fitted curve in the direction sought with a large enough effect in the repeat runs; inconclusive = weak or mixed curves; inactive = no such curve, though single readings can be large; an effect the other way counts as inactive or inconclusive. Starred links: 1 amine or outer side, 2 acyl side, 3 side chain; linkers in the order of their positions; H or OH if unused. Positions of bridges follow the written chain, without caps; N, C: chain ends. Non-standard residues stand in square brackets, D forms with d. Residues, ends and D or L forms follow the SMILES beside them. Chains are numbered I, II in the order given. Actinocin(9to1) = Cc1c2oc3c(C)ccc(C(=O)[*:1])c3nc-2c(C(=O)[*:2])c(N)c1=O; NMeV = CN[C@H](C(=O)O)C(C)C; Sar = CNCC(=O)O

Assay [1] in a line: qHTS assay to identify small molecule antagonists of the retinoid acid receptor (RAR) signaling pathway - cell viability counter screen (AID 1159551). Also: nearly all actives have a fitted effect of over 35% in size. Also: potency is read from the fitted curve at half-maximal effect. The gist of the method:
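ATP-based viability, C3RL4 cells, 6 h at 37 C with 1 uM final retinol co-added after compound; luminescence read 30 min post CellTiter-Glo, RT.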
Background: Quantitative high-throughput screening tests each substance at several concentrations.

Assay [2] is described as follows: qHTS assay to identify small molecule antagonists of the retinoic acid receptor (RAR) signaling pathway (AID 1159552; also: potency is read from the fitted curve at half-maximal effect; nearly all actives have a fitted effect of over 50% in size). The gist of the method:
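Using a RARE-driven luciferase construct in C3RL4 cells, retinol at 1 uM final provided the agonist stimulus while compounds were co-applied. After 6 hours at 37 C, luminescence was recorded to flag inhibitors of retinol signaling.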

A short description of assay [3]: qHTS assay to identify small molecule antagonists of the estrogen related receptor (ERR) signaling pathway from Tox21 library - cell viability counter screen (AID 1224834). Also: nearly all actives have a fitted effect of over 30% in size. Also: potency is read from the fitted curve at half-maximal effect. A digest of the protocol: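 Compounds in DMSO were pinned onto ERR cells that had been incubated for 6 h, and the plates were held at 37 C for 17.5 h. CellTiter-Fluor reagent was then added and fluorescence was measured after 30 min.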

Assay [4] is described as follows: qHTS assay to identify small molecule agonists of the retinoic acid receptor (RAR) signaling pathway (AID 1159553). Also: potency is read from the fitted curve at half-maximal effect. The gist of the method:
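Quantitative high-throughput format: the Tox21 10K library was tested on C3RL4 RARE-luciferase cells for 6 hr at 37 C and 5% CO2, with luminescence measured after a 30 min room-temperature reagent step.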

The nature of assay [5]: qHTS assay to identify small molecule antagonists of the estrogen related receptor (ERR) signaling pathway - cell viability counter screen (AID 1224818). Also: series mostly up to about 46 µM. A digest of the protocol: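 Quantitative high-throughput viability counter screen in ERR cells. Compounds (DMSO) incubated 17.5 h at 37 C; read-out was CellTiter-Fluor fluorescence.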
Assay [6] can be described thus: qHTS assay to identify small molecule antagonists of the estrogen related receptor (ERR) signaling pathway (AID 1224819;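 also: luminescence from an ERR-driven luciferase reporter measured with One-Glo reagent; series mostly up to about 46 µM; nearly all actives have a fitted effect of over 50% in size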). A digest of the protocol: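 ERR reporter cell line (NTP) plated at 2,000 cells/well, settled 6 h at 37C/5% CO2, then exposed to LOPAC compounds for 18 h at 37C. One-Glo luciferase luminescence read after 30 min at room temperature.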
Assay [7] is described as follows: qHTS assay to identify small molecule agonists of the estrogen related receptor (ERR) signaling pathway (AID 1224820). A digest of the protocol:
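Luminescence readout (One-Glo, 30 min RT) from NTP-supplied ERR cell line exposed to compounds for 18 h at 37 C. Cells seeded 2,000 per well and pre-incubated 6 h before pin-tool compound transfer.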

In assay [8] the test system is estrogen-related receptor alpha (ERRalpha) with PGC-1alpha coactivator, human. In words: qHTS assay to identify small molecule antagonists of the estrogen related receptor signaling pathway with the pleiotropic PPARgamma coactivator (PGC) (AID 1224821; calls by dose curve;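 also: series mostly up to about 46 µM; lower luminescence signal means antagonism of PGC/ERR signalling; nearly all actives have a fitted effect of over 50% in size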). A digest of the protocol:
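PGC/ERR reporter cells; 6 h pre-incubation 37 C/5% CO2; pin-tool compound in DMSO, 18 h 37 C; One-Glo added, 30 min RT; luminescence read. qHTS antagonist mode.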

Assay [9] is described as follows: qHTS assay to identify small molecule antagonists of the estrogen related receptor signaling pathway with the pleiotropic PPARgamma coactivator (PGC) cell viability counter screen (AID 1224822; also: series mostly up to about 46 µM). A digest of the protocol: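 Cytotoxicity in the PGC/ERR cell line is assessed with CellTiter-Fluor, read as fluorescence intensity 30 min after reagent addition, following 17.5 h compound treatment at 37 C.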

The nature of assay [10]: qHTS assay to identify small molecule agonists of the estrogen related receptor signaling pathway with the pleiotropic PPARgamma coactivator (PGC) (AID 1224823). The gist of the method: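 Luminescence readout (One-Glo, 30 min RT) from PGC/ERR cell line treated 18 h at 37 C with pin-tool-delivered DMSO compound solutions; cells plated 6 h before dosing. Quantitative HTS format.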

Regarding `CCCCCCCCCCCCc1ccccc1O`, the Potency was 61.1 µM (active) in [1]; 47.9 µM (active) and 54.5 µM (active) in assay [2]; 43.3 µM (active) in assay [3].

For `CC(C)(C)c1ccc(O)c(C(C)(C)C)c1`, the Potency in [1] was 54.3 µM (active) and 54.5 µM (active). In addition, the Potency entry in [4] is “inactive”.

As to `c1cnc2cc3c(cc2n1)C1CNCC3C1`, the Potency result in assay [1], in [4], in assay [5], in assay [6], in [8] and in [9] was “inactive” throughout. The call in assay [7] and in assay [10] was inactive.

As to `CCn1cc(C(=O)O)c(=O)c2cc(F)c(N3CCNC(C)C3)c(F)c21` (stereo not drawn), the Potency result in [1], in assay [4], in [5], in assay [6], in assay [8] and in assay [9] was “inactive” throughout. Further, the call in assay [7] and in assay [10] was inactive.

Turning to `CC(=O)N[C@@H](CS)C(=O)O`, the Potency result in assay [1], in assay [4], in [5] and in assay [9] was “inactive” in each case.

On to `NNCCc1ccccc1`, for which the Potency result in [1], in [5], in [9] and in assay [3] was “inactive” throughout. In addition, the Potency in assay [4] is 1.37 µM (active) and 9.44 µM (active).

As to `CC(C)(C)NCC(O)c1cc(O)cc(O)c1` (stereo not drawn), the Potency result in assay [1], in assay [4], in [5], in assay [9] and in assay [3] was “inactive” throughout.

In the case of `O=Cc1ccc(Cl)cc1`, the Potency entry in [1], in assay [4] and in assay [3] was “inactive” each time.

`O=C(O)CP(=O)(O)O`: the Potency entry in assay [1], in [4], in assay [5] and in [9] was “inactive” in each case.

For `CC(C(O)c1ccc(O)cc1)N1CCC(Cc2ccccc2)CC1` (stereo not drawn), the Potency entry in assay [1], in [4], in assay [5] and in [3] was “inactive” throughout. Besides, the outcome in assay [7] and in [10] was inactive.

For `O=C(Nc1ccccc1SSc1ccccc1NC(=O)c1ccccc1)c1ccccc1`, the Potency entry in assay [1] is “inactive”. Also, the Potency in [2] was 15.4 µM (active); in assay [3], 43.5 µM (active) and 48.6 µM (active).

With `O=C(O)CCc1ccccc1`, the Potency entry in [1] and in assay [4] was “inactive” in each case.

As to `Cc1cc(OCCOCC[N+](C)(C)Cc2ccccc2)ccc1C(C)(C)CC(C)(C)C`, the Potency was 60.8 µM (active) and 29.8 µM (active) in [1]; 48.3 µM (active) and 29.8 µM (active) in assay [2]; 54.2 µM (active) and 16.8 µM (active) in assay [3].

Turning to `CC(COc1ccccc1)N(CCCl)Cc1ccccc1` (stereo not drawn), the Potency result in [1] and in assay [3] was “inactive” each time.

As for `CCc1cc(C(C)(C)C)c(O)c(C(C)(C)C)c1`, the Potency result in assay [1], in assay [4] and in assay [3] was “inactive” each time.

Turning to `CC(=O)OCCOCCOCCOC(C)=O`, the Potency entry in assay [1], in assay [4] and in [3] was “inactive” each time.

As for `Cc1c2oc3c(C)ccc(C(=O)N[C@@H]4C(=O)N[C@H](C(C)C)C(=O)N5CCC[C@H]5C(=O)N(C)CC(=O)N(C)[C@@H](C(C)C)C(=O)O[C@@H]4C)c3nc-2c(C(=O)N[C@@H]2C(=O)N[C@H](C(C)C)C(=O)N3CCC[C@H]3C(=O)N(C)CC(=O)N(C)[C@@H](C(C)C)C(=O)O[C@@H]2C)c(N)c1=O` (I: T[dV]P[Sar][NMeV] / II: T[dV]P[Sar][NMeV]; ester I:1-I:C, II:1-II:C; linker I:N-II:N via Actinocin(9to1)), the Potency in [3] was 7.48 µM (active) and 188 nM (active).

Regarding `Cc1cc(C2(c3cc(C)c(O)cc3C)OS(=O)(=O)c3ccccc32)c(C)cc1O`, the Potency entry in assay [1] is “inactive”. Moreover, the Potency in assay [3] was 21.7 µM (active) and 24.3 µM (active).

Turning to `CCCCC(CC)COC(=O)CC(C(=O)OCC(CC)CCCC)S(=O)(=O)O` (stereo not drawn), the Potency result in assay [4] was “inactive”.

Regarding `CCOc1ccccc1C(N)=O`, the Potency result in [1] and in [3] was “inactive” throughout.

For the compound `CC1=CC(=O)c2ccccc2C1=O`, the Potency is 27.3 µM (active) in [1]; 61.1 µM (active) and inactive in assay [3]. In addition, the Potency result in assay [4] was “inactive”.
